Most compounds without a hit are left out; they make up all but 4.8% or so of the library.
ATXN2 expr inh – reduces ATXN2 reporter expression in HEK-293 cells; HEK-293 ATXN2-luciferase reporter, luminescence, 24 h; Potency, µM (doses to about 57 µM), without a hit: top-dose activity change, negative = inhibition, usual class: inhibitors; actives 0.72% (n = 360,000); also: potency is read from the fitted curve at half-maximal effect; % is scaled to controls: 0 for no effect and ±100 for the full control effect; nearly all actives have a fitted effect of over 55% in size
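qHTS (up to 57 uM final) was run with 24 h compound exposure of reporter cells at 37 °C. Each well was multiplexed: SteadyGlo luminescence measured ATXN2-luciferase expression after a fluorogenic Gly-Phe-AFC viability readout (25 uM final).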
TGFb inhibitor – TGF-b pathway inhibition; HepG2 CAGA-GFP TGF-b/SMAD3 reporter, GFP fluorescence, 18 h; TGF-beta stimulated, 500 pg/mL final; actives 1.2% (n = 410,000); Potency, µM (top dose mostly 46.1 µM), without a hit: at the top dose activity, negative = inhibition, hits mostly inhibitors; also: potency is read from the fitted curve at half-maximal effect; % is scaled to controls: 0 for no effect and ±100 for the full control effect; nearly all actives have a fitted effect of over 65% in size
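HEPG2 CAGA-GFP, 1000 cells/well; 2 h settle, 37 C; cpd via pin tool; TGF-b 500 pg/mL final; 18 h, 37 C; GFP imaging ex488/em500-530; %Activity normalised to -TGF-b and +DMSO controls; CRC fit, curve class.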
ATXN viability – viability counter-screen for ATXN expression inhibitors; S2 cells (HEK-293 line with an ATXN2-luciferase reporter) viability, CellTiter-Fluor protease fluorescence, 24 h; Potency, µM (highest dose often 56.7 µM), actives largely listed as cytotoxic; actives 0.49% (n = 400,000); AID 651635; also: potency is read from the fitted curve at half-maximal effect; nearly all actives have a fitted effect of over 40% in size
D3 ag – D3 dopamine receptor (human) agonism; P35462; D3R DiscoveRx beta-arrestin cells, luminescence, 90 min; max activation, %; AID 652048; actives 0.58% (n = 410,000); in the data active = max activation above about 30%; also: 0% is about no effect
Target sequence (P35462 whole entry, looked up): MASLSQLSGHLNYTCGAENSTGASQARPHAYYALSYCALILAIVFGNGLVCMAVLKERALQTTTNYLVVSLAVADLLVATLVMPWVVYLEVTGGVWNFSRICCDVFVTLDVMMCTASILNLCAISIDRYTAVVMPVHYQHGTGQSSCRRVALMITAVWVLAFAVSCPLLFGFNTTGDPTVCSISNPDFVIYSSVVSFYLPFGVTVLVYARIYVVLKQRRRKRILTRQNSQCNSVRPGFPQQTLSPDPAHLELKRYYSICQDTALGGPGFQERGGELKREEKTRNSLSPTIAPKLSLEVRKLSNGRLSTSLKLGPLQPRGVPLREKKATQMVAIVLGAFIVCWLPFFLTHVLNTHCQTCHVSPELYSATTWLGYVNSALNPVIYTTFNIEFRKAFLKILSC
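Agonist-mode cell screen: cells plated at 1500/well and incubated overnight at 37 °C, then exposed to library compounds for 90 min at 37 °C. Detection reagent was added for 30–60 min at room temperature, and luminescence was read.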
HepG2 tox – HepG2 cytotoxicity, counter-screen for TGF-b inhibitors. HepG2 CAGA-GFP viability, ATP luminescence, 18 h. Potency, µM (highest dose often 46.1 µM), for inactives: top-dose activity change, negative = cytotoxicity, most hits filed as cytotoxic. actives 0.76% (n = 410,000). AID 588856; also: potency is read from the fitted curve at half-maximal effect
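HepG2 CAGA-GFP cells (1000/well, DMEM with 1% FBS) received compound, then TGF-beta at 500 pg/mL final, and were incubated 18 hours at 37 degrees C. Viability was read by CellTiter-Glo luminescence. Media-only wells were set as complete cell-killing and DMSO as no toxicity.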
DRD3 antagonist – antagonists of human D3 dopamine receptor; max response, negative = inhibition, %; D3R cells, DiscoveRx beta-arrestin luminescence, antagonist mode; active compounds read low; actives 2.5% (n = 360,000); P35462; AID 652054; in the data active = max response below about -50%; inconclusive = no clear call, values can overlap the other calls; also: % is scaled to controls: 0 for no effect and ±100 for the full control effect
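Cells plated overnight at 1500 cells/well, then exposed to library compounds with dopamine controls for 90 minutes at 37 degrees C. DiscoveRx reagent added for 30–60 minutes at room temperature; luminescence read, quantitative HTS format.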
The depositor's hits bear a star; i = inactive; ? = inconclusive; · = no result shown. Unless noted, calls follow the shape of the dose curve; as a rule, active = well fitted curve in the direction sought with a large enough effect; inconclusive = small, poorly fitted or top-dose-only effect, or another doubt; inactive = no such curve, though single readings can be large; an effect the other way counts as inactive or inconclusive.

SMILES	ATXN2 expr inh	TGFb inhibitor	ATXN viability	D3 ag	HepG2 tox	DRD3 antagonist
COCCNC(=O)c1cc(OC)c(OC)cc1[N+](=O)[O-]	7.8%	9.6%	i	-0.6	1.5%	2.6
COc1cc(Cl)cc2c1Sc1ccccc1/C2=C/CCN(C)C	-4.9%	-20.9%	i	1.2	-39.1%	-76.8*
Cc1noc(C)c1COc1ccc(C(=O)NCC2CCCO2)cc1 (configuration not stated)	2.1%	-4.3%	i	-5.9	-16.3%	-52.2*
COc1cccc(NC(=O)CSc2nc3ccc(NC(=O)c4ccco4)cc3s2)c1	?	?	·	7.1	-44.6%	·
CCCCC(=O)Nc1cccc(NC(=O)c2ccccc2Br)c1	-10.2%	6.4%	i	1.4	0.5%	-61.1*
COc1cc2cc(C(=O)N3CCN(Cc4ccc5c(c4)OCO5)CC3)[nH]c2cc1OC	·	?	i	-7.4	-29.9%	-25.0
O=C(O)C1CC(=O)N(Cc2ccc3c(c2)OCO3)C1 (configuration not stated)	-1.5%	0.1%	i	-14.2	0.0%	-106.0*
S=c1[nH]nc(-c2ccccn2)n1/N=C/c1ccc(Br)s1	-8.2%	-2.0%	?	13.0	-11.9%	-55.6*
COc1ccc(N2CCN(C3(c4ccccc4)C(=O)c4ccccc4C3=O)CC2)cc1	-5.4%	?	i	-16.2	-79.1%	·
CCCCCc1cc(=O)oc2c(C(CCN3CCN(c4ccccc4)CC3)c3ccc4c(c3)OCO4)c(OC)cc(OC)c12 (configuration not stated)	-3.1%	-7.9%	?	-41.4	-13.2%	-69.4*
CCCCN(CCCC)CC(O)c1cc(Cl)cc2c1-c1ccc(Cl)cc1C2=Cc1ccc(Cl)cc1 (configuration not stated)	-12.1%	-20.4%	·	·	-8.0%	·
COc1ccc(CN2CCOc3ccc(C(O)c4cccnc4)cc3C2)cc1O (configuration not stated)	·	·	i	·	·	·
Cn1c(SCc2nnc(-c3ccccc3Br)o2)nc2sc3c(c2c1=O)CCC3	-16.4%	-0.8%	?	33.7*	-31.0%	27.4
CC(=O)NC1CCCC1C#N (configuration not stated)	·	-4.7%	·	·	0.9%	·
CC1C/C(=C\c2cccnc2)C(=O)/C(=C/c2cccnc2)C1 (configuration not stated)	?	?	·	0.8	15.8µM*	?
O=C(c1ccc(S(=O)(=O)c2cccc(Cl)c2)c([N+](=O)[O-])c1)N1CCN(c2ccccn2)CC1	·	11.2µM*	i	3.6	-96.7%	-14.6
N#C/C(=N\Nc1ccc(Cl)cc1)C(=O)c1ccccc1	?	?	?	-2.3	-36.3%	0.0
CC(C)(C)c1ccc(-c2noc(CCC(N)=O)n2)cc1	0.316µM*	-12.4%	i	3.9	-10.1%	12.2
Cc1ccc(CN2C(=O)C(Cc3ccccc3)Nc3ncnc(N4CCOCC4)c32)cc1 (configuration not stated)	5.3%	?	?	-9.2	-31.8%	-58.2*
Cc1ccc(-c2noc(CCC(=O)NCCN3CCc4ccccc4C3)n2)cc1	2.3%	-27.9%	i	-14.9	-48.1%	-76.0*
Cc1ccc(CN2CCN(CC3CC4C=CC3C4)CC2)cc1 (configuration not stated)	-11.3%	13.9%	i	-16.9	-2.9%	-59.9*
COc1ccc(CNC(=O)Nc2nc(C(N)Cc3ccc(C(F)(F)F)cc3)cs2)cc1 (configuration not stated)	?	15.8µM*	i	6.2	-94.1%	22.7
C=C1C(=O)OC2C=C(CO)C3OC3C3OC3(C)CC(OC(=O)/C(=C/C)COC(C)=O)C12 (configuration not stated)	?	?	·	-15.1	-66.1%	-81.1*
S=C(NCc1cccs1)Nc1cccc(Cl)c1	-4.3%	?	i	-5.4	-19.9%	-24.6
CC1(C(=O)Nc2ccc3c(c2)OCCO3)CCN1C(=O)C1(c2ccc(Cl)cc2)CCC1 (configuration not stated)	-7.6%	-2.2%	i	72.5*	-5.1%	21.9
SMILES	ATXN2 expr inh	TGFb inhibitor	ATXN viability	D3 ag	HepG2 tox	DRD3 antagonist
CCC(C)NC(=O)Cn1c(=O)n(-c2cc(OC)cc(OC)c2)c(=O)c2ccccc21 (configuration not stated)	12.3%	12.0%	i	-16.7	0.8%	·
CCc1cc(-c2[nH]ncc2-c2ccc3c(c2)OCO3)c(O)cc1O	11.2µM*	?	?	-2.7	-94.0%	-29.5
CCC(C(=O)NC1CCCCC1)n1c(SCc2cccc(F)c2)nc2ccncc21 (configuration not stated)	-10.9%	?	?	-16.8	-25.8%	5.1
CC1=C(C(=O)Nc2ccccc2)C(c2ccco2)C(C#N)=C(SCC(=O)OC(C)C)N1 (configuration not stated)	0.8%	-18.3%	i	58.5*	-2.6%	31.7
O=C(NCc1ccco1)c1ccccc1-c1nc(-c2ccccc2)no1	3.0%	-18.7%	i	3.0	2µM*	15.5
N#Cc1cccc(C(c2nnnn2C2CCCC2)N2CCCCCC2)c1 (configuration not stated)	-9.9%	-4.2%	i	-4.3	-22.1%	-53.7*
CCN(CC)S(=O)(=O)c1ccc2nc(NC(=O)c3cccs3)sc2c1	28.7%	-5.3%	i	-6.6	-36.8%	-56.3*
COc1cccc(C(=O)Nc2ccccc2C(=O)OCc2cc(=O)n3nc(C4CC4)sc3n2)c1	9.1%	-0.4%	i	0.4	-1.5%	·
COc1ccccc1-c1noc(CSc2nnc(Cc3ccccc3)n2-c2ccc(C)c(C)c2)n1	?	?	·	17.8	-56.0%	·
CCc1ccc(C2CC(=O)c3c([nH]c(C(=O)OCC4CCCCC4)c3C)C2)cc1 (configuration not stated)	0.0%	10.2%	i	-3.2	8.2%	·
COc1ccc(C(CNC(=O)c2cccc(NC(=O)c3cccs3)c2)N2CCCC2)cc1 (configuration not stated)	-4.7%	1.1%	?	-18.0	-20.9%	-81.6*
CCOc1ncc(F)c(=O)[nH]1	-3.6%	·	i	·	·	·
CC(Oc1ccccc1)C(=O)Nc1ccccc1C(=O)OCc1cc(=O)n2nc(C(C)C)sc2n1 (configuration not stated)	·	-1.3%	·	11.5	-0.8%	·
COc1ccc(-c2nn(-c3ccccc3)cc2/C=N/Nc2ccc3ccccc3n2)cc1OC	-21.1%	?	·	0.1	4.47µM*	22.4
COc1ccc(C(=O)C2CCCN(Cc3cc(C)c(O)c(C)c3)C2)c(OC)c1 (configuration not stated)	-25.6%	?	i	-25.0	-0.1%	?

High-throughput results deposited in PubChem BioAssay by National Center for Advancing Translational Sciences (NCATS).
